The sample as a whole holds a higher share of the strongest signals than the screen did.
What was measured:
Test in all cases: glycan array binding signal (z-score within array); higher = stronger binding
Details in all cases: glycan notation: IUPAC condensed, linker removed
Fuc(a1-2)Gal(b1-3)GlcNAc = target: Fuc(a1-2)Gal(b1-3)GlcNAc
Procedure, shortened: (§1)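 Negative Z-scores can be read as non-binding. The Z-score is calculated within each array and then averaged across arrays of one protein sequence at different concentrations or buffers and across linkers. Arrays, 3228 in all, were curated from the Consortium for Functional Glycomics database and kept only where the protein sequence was available.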

[1] = target: Fuc(a1-2)Gal(b1-4)[Fuc(a1-3)]GlcNAc(b1-3)Gal(b1-4)[Fuc(a1-3)]GlcNAc
Procedure, shortened: as §1

[2] = target: Fuc(a1-3)[Gal(b1-4)]GlcNAc(b1-3)Gal(b1-3)[Fuc(a1-4)]GlcNAc
Procedure, shortened: as §1

[3] = target: Fuc(a1-3)[Gal3S(b1-4)]Glc6S
Procedure, shortened: as §1

Gal(b1-3)GalNAc = target: Gal(b1-3)GalNAc
Procedure, shortened: as §1

[4] = target: Gal(b1-4)GlcNAc(b1-2)Man(a1-3)[Gal(b1-4)GlcNAc(b1-2)Man(a1-6)]Man(b1-4)GlcNAc(b1-4)GlcNAc
Procedure, shortened: as §1

[5] = target: Gal(b1-4)GlcNAc(b1-3)Gal(b1-4)[Fuc(a1-3)]GlcNAc(b1-3)Gal(b1-4)[Fuc(a1-3)]GlcNAc
Procedure, shortened: as §1

[6] = target: Gal(b1-4)GlcNAc(b1-3)[GlcNAc(b1-6)]Gal(b1-4)GlcNAc
Procedure, shortened: as §1

[7] = target: Gal(b1-4)GlcNAc(b1-6)[Gal(b1-3)]GalNAc
Procedure, shortened: as §1

[8] = target: Gal3S(b1-4)[Fuc(a1-3)]Glc
Procedure, shortened: as §1

Gal4S6S(b1-4)GlcNAc = target: Gal4S6S(b1-4)GlcNAc
Procedure, shortened: as §1

Glc(a1-6)Glc(a1-6)Glc = target: Glc(a1-6)Glc(a1-6)Glc
Procedure, shortened: as §1

GlcA(b1-6)Gal = target: GlcA(b1-6)Gal
Procedure, shortened: as §1

[9] = target: Man(a1-2)Man(a1-3)[Man(a1-2)Man(a1-6)]Man(a1-6)[Man(a1-2)Man(a1-2)Man(a1-3)]Man
Procedure, shortened: as §1

[10] = target: Man(a1-2)Man(a1-6)[Man(a1-3)]Man(a1-6)[Man(a1-2)Man(a1-2)Man(a1-3)]Man(b1-4)GlcNAc(b1-4)GlcNAc
Procedure, shortened: as §1

Man(a1-3)[Man(a1-6)]Man = target: Man(a1-3)[Man(a1-6)]Man
Procedure, shortened: as §1

[11] = target: Neu5Ac(a2-3)Gal(b1-3)GalNAc(b1-4)[Neu5Ac(a2-3)]Gal(b1-4)Glc
Procedure, shortened: as §1

[12] = target: Neu5Ac(a2-3)Gal(b1-4)GlcNAc(b1-3)Gal(b1-3)GlcNAc
Procedure, shortened: as §1

[13] = target: Neu5Ac(a2-3)Gal(b1-4)[Fuc(a1-3)]GlcNAc(b1-3)Gal
Procedure, shortened: as §1

[14] = target: Neu5Ac(a2-3)[GalNAc(b1-4)]Gal(b1-4)Glc
Procedure, shortened: as §1

[15] = target: Neu5Ac(a2-6)Gal(b1-4)GlcNAc(b1-2)Man(a1-3)[GlcNAc(b1-2)Man(a1-6)]Man(b1-4)GlcNAc(b1-4)GlcNAc
Procedure, shortened: as §1

[16] = target: Neu5Ac(a2-6)GalNAc(b1-4)GlcNAc
Procedure, shortened: as §1

[17] = target: Fuc(a1-2)Gal(b1-3)GlcNAc(b1-2)Man(a1-3)[Fuc(a1-2)Gal(b1-3)GlcNAc(b1-2)Man(a1-6)]Man(b1-4)GlcNAc(b1-4)GlcNAc
Procedure, shortened: as §1

Fuc(a1-2)Gal(b1-4)Glc6S = target: Fuc(a1-2)Gal(b1-4)Glc6S
Procedure, shortened: as §1

[18] = target: Fuc(a1-2)Gal(b1-4)GlcNAc(b1-3)Gal(b1-4)GlcNAc(b1-3)Gal(b1-4)GlcNAc
Procedure, shortened: as §1

[19] = target: Fuc(a1-2)Gal(b1-4)[Fuc(a1-3)]GlcNAc(b1-2)Man(a1-3)[Fuc(a1-2)Gal(b1-4)[Fuc(a1-3)]GlcNAc(b1-2)Man(a1-6)]Man(b1-4)GlcNAc(b1-4)GlcNAc
Procedure, shortened: as §1

[20] = target: Fuc(a1-2)[Gal(a1-3)]Gal(b1-4)GlcNAc(b1-2)Man(a1-3)[Fuc(a1-2)[Gal(a1-3)]Gal(b1-4)GlcNAc(b1-2)Man(a1-6)]Man(b1-4)GlcNAc(b1-4)GlcNAc
Procedure, shortened: as §1

[21] = target: Fuc(a1-3)[Gal3S(b1-4)]GlcNAc
Procedure, shortened: as §1

[22] = target: Fuc(a1-3)[Neu5Ac(a2-3)]Gal(b1-4)GlcNAc(b1-3)GalNAc
Procedure, shortened: as §1

Gal(a1-3)Gal(b1-4)Glc = target: Gal(a1-3)Gal(b1-4)Glc
Procedure, shortened: as §1

[23] = target: Gal(a1-3)Gal(b1-4)[Fuc(a1-3)]GlcNAc(b1-2)Man(a1-3)[Gal(a1-3)Gal(b1-4)[Fuc(a1-3)]GlcNAc(b1-2)Man(a1-6)]Man(b1-4)GlcNAc(b1-4)GlcNAc
Procedure, shortened: as §1

[24] = target: Gal(b1-3)[Fuc(a1-4)]GlcNAc(b1-2)Man(a1-3)[Gal(b1-3)[Fuc(a1-4)]GlcNAc(b1-2)Man(a1-6)]Man(b1-4)GlcNAc(b1-4)GlcNAc
Procedure, shortened: as §1

Gal3S6S(b1-4)GlcNAc6S = target: Gal3S6S(b1-4)GlcNAc6S
Procedure, shortened: as §1

Gal6S(b1-4)GlcNAc6S = target: Gal6S(b1-4)GlcNAc6S
Procedure, shortened: as §1

[25] = target: GalNAc(b1-3)Gal(a1-4)Gal(b1-4)GlcNAc(b1-3)Gal(b1-4)Glc
Procedure, shortened: as §1

[26] = target: GalNAc(b1-4)GlcNAc(b1-2)Man(a1-3)[GalNAc(b1-4)GlcNAc(b1-2)Man(a1-6)]Man(b1-4)GlcNAc(b1-4)GlcNAc
Procedure, shortened: as §1

[27] = target: GlcNAc(b1-3)[GlcNAc(b1-6)]GalNAc
Procedure, shortened: as §1

[28] = target: GlcNAc(b1-6)Gal(b1-4)GlcNAc
Procedure, shortened: as §1

GlcNAc3Prop(b1-4)GlcNAc = target: GlcNAc3Prop(b1-4)GlcNAc
Procedure, shortened: as §1

[29] = target: GlcNAc6S(b1-3)Gal(b1-4)GlcNAc
Procedure, shortened: as §1

[30] = target: Man(a1-2)Man(a1-2)Man(a1-6)[Man(a1-3)]Man
Procedure, shortened: as §1

[31] = target: Man(a1-2)Man(a1-3)[Man(a1-2)Man(a1-6)]Man
Procedure, shortened: as §1

[32] = target: Man(a1-3)[Man(a1-6)]Man(a1-6)[Man(a1-2)Man(a1-3)]Man(b1-4)GlcNAc(b1-4)GlcNAc
Procedure, shortened: as §1

[33] = target: Man(a1-3)[Man(a1-6)]Man(a1-6)[Man(a1-3)]Man(b1-4)GlcNAc(b1-4)GlcNAc
Procedure, shortened: as §1

Neu5Ac(a2-3)Gal(b1-4)Glc = target: Neu5Ac(a2-3)Gal(b1-4)Glc
Procedure, shortened: as §1

[34] = target: Neu5Ac(a2-3)Gal(b1-4)GlcNAc6S
Procedure, shortened: as §1

[35] = target: Neu5Ac(a2-3)Gal(b1-4)[Fuc(a1-3)]GlcNAc
Procedure, shortened: as §1

[36] = target: Neu5Ac(a2-3)Gal6S(b1-4)GlcNAc
Procedure, shortened: as §1

[37] = target: Neu5Ac(a2-3)Gal6S(b1-4)[Fuc(a1-3)]GlcNAc
Procedure, shortened: as §1

[38] = target: Neu5Ac(a2-3)[GalNAc(b1-4)]Gal(b1-4)GlcNAc
Procedure, shortened: as §1

[39] = target: Neu5Ac(a2-6)Gal(b1-4)GlcNAc(b1-3)Gal(b1-3)GlcNAc
Procedure, shortened: as §1

[40] = target: Neu5Ac(a2-6)Gal(b1-4)GlcNAc(b1-3)Gal(b1-4)GlcNAc
Procedure, shortened: as §1

[41] = target: Neu5Ac(a2-6)Gal(b1-4)GlcNAc(b1-3)Gal(b1-4)[Fuc(a1-3)]GlcNAc(b1-3)Gal(b1-4)[Fuc(a1-3)]GlcNAc
Procedure, shortened: as §1

B1: RfpB (Mycobacterium tuberculosum), O05594 (protein)
chain: MAAGLVTASMSLSTAVAHAGPSPNWDAVAQCESGGNWAANTGNGKYGGLQFKPATWAAFGGVGNPAAASREQQIAVANRVLAEQGLDAWPTCGAASGLPIALWSKPAQGIKHAGPSPNWDAVAQCESGGNWAANTGNGKYGGLQFKPATWAAFGGVGNPAAASREQQIAVANRVLAEQGLDAWPTCGA
**Q.** Which “glycan array binding signal (z-score)” value (Fuc(a1-2)Gal(b1-3)GlcNAc) does the source give for B1 here?
**A.** 0.352

**Q.** What about the “glycan array binding signal (z-score)” value [1] of the same binder?
**A.** -0.487

**Q.** What about the “glycan array binding signal (z-score)” value [2] of the same binder?
**A.** -0.065

**Q.** And the “glycan array binding signal (z-score)” value [3]?
**A.** 2.53

**Q.** What about the “glycan array binding signal (z-score)” value (Gal(b1-3)GalNAc) of the same binder?
**A.** -0.202

**Q.** And the “glycan array binding signal (z-score)” value [4]?
**A.** -0.1

**Q.** What about the “glycan array binding signal (z-score)” value [5] of the same binder?
**A.** 9.72

**Q.** And the “glycan array binding signal (z-score)” value [6]?
**A.** 2.74

**Q.** What about the “glycan array binding signal (z-score)” value [7] of the same binder?
**A.** -0.262

**Q.** What about the “glycan array binding signal (z-score)” value [8] of the same binder?
**A.** -0.568

**Q.** What about the “glycan array binding signal (z-score)” value (Gal4S6S(b1-4)GlcNAc) of the same binder?
**A.** 0.03

**Q.** What about the “glycan array binding signal (z-score)” value (Glc(a1-6)Glc(a1-6)Glc) of the same binder?
**A.** -0.239

**Q.** What about the “glycan array binding signal (z-score)” value (GlcA(b1-6)Gal) of the same binder?
**A.** -0.284

**Q.** What about the “glycan array binding signal (z-score)” value [9] of the same binder?
**A.** -0.097

**Q.** And the “glycan array binding signal (z-score)” value [10]?
**A.** -0.426

**Q.** And the “glycan array binding signal (z-score)” value (Man(a1-3)[Man(a1-6)]Man)?
**A.** 9.95

**Q.** What about the “glycan array binding signal (z-score)” value [11] of the same binder?
**A.** 4.02

**Q.** What about the “glycan array binding signal (z-score)” value [12] of the same binder?
**A.** -0.23

**Q.** What about the “glycan array binding signal (z-score)” value [13] of the same binder?
**A.** -0.07

**Q.** What about the “glycan array binding signal (z-score)” value [14] of the same binder?
**A.** -0.524

**Q.** And the “glycan array binding signal (z-score)” value [15]?
**A.** -0.499

**Q.** What about the “glycan array binding signal (z-score)” value [16] of the same binder?
**A.** -0.639

B2: StdA (Salmonella typhimurium), Q8Z3Z0 (protein)
chain: MAAAGMMYGASVFAADTTPTAGPFGSGKILFTGTITNSPCDIAPGDDAITVPFGQISYRKLNTANATTDSKPFTIHLQNCAFDPNETTIAGSAGKMSKVTVSFSGTADTSGKAYVSTGSAQHVGVQLLKGDNTSLITPNTPMPDGDAQQLQAGNNELNFFARLIALTDAATPGDVNASVTYTLKYL
**Q.** Which results are given for B2?
**A.** glycan array binding signal (z-score) (Fuc(a1-2)Gal(b1-3)GlcNAc): -0.15; glycan array binding signal (z-score) [17]: 10.3; glycan array binding signal (z-score) (Fuc(a1-2)Gal(b1-4)Glc6S): 0.205; glycan array binding signal (z-score) [18]: 0.168; glycan array binding signal (z-score) [19]: 2.3; glycan array binding signal (z-score) [20]: -0.604; glycan array binding signal (z-score) [3]: 6.5; glycan array binding signal (z-score) [21]: 0.034; glycan array binding signal (z-score) [22]: 4.78; glycan array binding signal (z-score) (Gal(a1-3)Gal(b1-4)Glc): 0.257; glycan array binding signal (z-score) [23]: 4.97; glycan array binding signal (z-score) [24]: 5.67; glycan array binding signal (z-score) (Gal3S6S(b1-4)GlcNAc6S): -0.494; glycan array binding signal (z-score) (Gal6S(b1-4)GlcNAc6S): -0.164; glycan array binding signal (z-score) [25]: 0.837; glycan array binding signal (z-score) [26]: 3.5; glycan array binding signal (z-score) [27]: 0.036; glycan array binding signal (z-score) [28]: 0.557; glycan array binding signal (z-score) (GlcNAc3Prop(b1-4)GlcNAc): -0.424; glycan array binding signal (z-score) [29]: 1.03; glycan array binding signal (z-score) [30]: -0.088; glycan array binding signal (z-score) [31]: -0.749; glycan array binding signal (z-score) [32]: -0.109; glycan array binding signal (z-score) [33]: -0.131; glycan array binding signal (z-score) (Neu5Ac(a2-3)Gal(b1-4)Glc): -0.372; glycan array binding signal (z-score) [34]: -0.404; glycan array binding signal (z-score) [35]: -0.614; glycan array binding signal (z-score) [36]: -0.214; glycan array binding signal (z-score) [37]: -0.437; glycan array binding signal (z-score) [38]: -0.022; glycan array binding signal (z-score) [39]: -0.819; glycan array binding signal (z-score) [40]: -0.14; glycan array binding signal (z-score) [41]: 0.009

From the supplement of paper PMC8728848
